Test results from the supplement of paper PMC12808144.
Values without a mark were called inactive.

Legend:
[1] = system: NHEM-hTERT; assay: cell viability relative to DMSO control (fraction of DMSO control); higher = less cytotoxic, active = 0.5 or less; settings: 1 µM; 120 h
Procedure, shortened: (§1)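 Three cell types were screened against 315 approved anti-cancer drugs from TargetMol, acoustically pre-spotted in 384-well plates at 1 µM in duplicate over 120 h: NHEM-hTERT immortalized melanocytes (2500/well), patient-derived Mel-DCC-11 and its resistant subline Mel-DCC-11-R (both 1500/well), all in 40 µl per well. The subline was tested alone and with 8 µM of its selecting drug. Viability, measured by luminescence, was normalised to vehicle controls and averaged across duplicates, with ATPlite 1step as the readout.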

[2] = system: Mel-DCC-11-R; assay: cell viability relative to DMSO control (fraction of DMSO control); higher = less cytotoxic, active = 0.8 or less; settings: 1 µM, 120 h
Procedure, shortened: as §1

Row | Compound | cell viability [1] | cell viability ([2]; vemurafenib co-treatment 0 µM) | cell viability ([2]; vemurafenib co-treatment 8 µM)
1 | Nc1ncn([C@H]2C[C@H](O)[C@@H](CO)O2)c(=O)n1 [Decitabine] | 0.907 | 1.31 | 0.968
2 | Cc1[nH]c2ccccc2c1CCNCc1ccc(/C=C/C(=O)NO)cc1 [Panobinostat] | 0.339 (active) | 0.0716 (active) | 0.0801 (active)
3 | COC(=O)C[C@](O)(CCCC(C)(C)O)C(=O)O[C@@H]1C(OC)=CC23CCCN2CCc2cc4c(cc2[C@H]13)OCO4 (some centres undefined) [Homoharringtonine] | 0.228 (active) | 0.0454 (active) | 0.0543 (active)
4 | Nc1cccc2c1CN(C1CCC(=O)NC1=O)C2=O (centres undefined) [Lenalidomide] | 0.996 | 0.713 (active) | 1.01
5 | COC(=O)[C@]12CCC(C)(C)C[C@H]1[C@H]1C(=O)C=C3[C@@]4(C)C=C(C#N)C(=O)C(C)(C)[C@@H]4CC[C@@]3(C)[C@]1(C)CC2 [Bardoxolone Methyl] | 0.0925 (active) | 0.833 | 0.578 (active)
6 | N.N.O=C([O-])C1(C(=O)[O-])CCC1.[Pt+2] [Carboplatin] | 1.05 | 0.973 | 1.23
7 | CNC(=O)c1ccc(N2C(=S)N(c3ccc(C#N)c(C(F)(F)F)c3)C(=O)C2(C)C)cc1F [Enzalutamide] | 1.11 | 0.889 | 1.09
8 | C[C@H](Nc1ncnc2nc[nH]c12)c1cc2cccc(Cl)c2c(=O)n1-c1ccccc1 [Duvelisib] | 0.912 | 1.21 | 0.864
